From PubChem BioAssay
Active and inactive are the calls of the source.

Columns and labels:
[1] = tested on: PRMT1 (protein arginine N-methyltransferase 1); experiment: PRMT1 binders on small-molecule microarrays, primary screen, biochemical, small-molecule microarray, 635 nm fluorescence (AID 1088); details: small-molecule microarray binding, higher = more signal;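 also: binding of Prmt1 protein to compounds spotted on small-molecule microarray slides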
[2] = yeast growth modulation, basal conditions, primary screen, YJM789 clinical isolate, OD600, 24 h (AID 1089);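 also: growth of clinical yeast isolate S. cerevisiae YJM 789 seeded 1000 cells per well; test concentration not given here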; details: S. cerevisiae YJM789 growth, higher = more signal, called active from +8 up or from −8 down
[3] = fission yeast growth modulation, primary screen, strain 972, OD600, 24 h, no modulator (AID 1090);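 also: basal condition with compound alone and no growth modifier present; test concentration not given here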; details: S. pombe 972 growth, higher = more signal, called active from +8 up or from −8 down
[4] = S. cerevisiae growth modulation with rapamycin, primary screen, strain BY4716, OD600, 96 h (AID 1091); details: higher = more signal, called active from +8 up or from −8 down; also: test concentration not given here
[5] = target: Torsin-1A-interacting protein 2 (Homo sapiens) (UniProt Q8NFQ8); experiment: LULL1 binders on small-molecule microarray, primary screen, cell lysate, human LULL1 lysate, 635/667 nm fluorescence (AID 1092); details: hLULL1 lysate binding, 635 nm fluorescence, higher = more signal;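 also: probe is lysate of COS7 cells overexpressing human LULL1; score merges per-feature 667 nm fluorescence with signal-to-noise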
[6] = E. coli growth modulation, two-sided OD650, primary screen, E. coli filamentation project, strain DRC41, 24 h (AID 1093); details: OD650, 24 h, higher = more signal, called active from +8 up or from −8 down;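 also: MC1000 strain lacking acrAB efflux and sulA so SOS filamentation is blocked; test concentration not given here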
[7] = small-molecule microarray binders of probe aLefty2, primary screen, biochemical, biotinylated probe, 635/667 nm fluorescence (AID 1094); details: higher = more signal;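 also: score merges spot fluorescence near 667 nm with spot signal-to-noise ratio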
[8] = tested on: Noggin (protein binding on small-molecule microarray); experiment: Noggin binders on small-molecule microarray, primary screen, biochemical, 635/667 nm fluorescence (AID 1095); details: 635 nm fluorescence, higher = more signal;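 also: score merges 667 nm feature fluorescence with signal to noise over triplicate slides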
[9] = target: Neurogenic locus notch homolog protein 3 (Homo sapiens) (UniProt Q9UM47); experiment: NOTCH3 binders on small-molecule microarray, primary screen, biochemical, 635/667 nm fluorescence (AID 1096); details: NOTCH3 binding, 635 nm fluorescence, higher = more signal
[10] = small-molecule microarray binders of probe aEGFR, primary screen, biochemical, biotinylated probe, 635/667 nm fluorescence (AID 1097); details: higher = more signal;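 also: probe is a biotinylated anti-EGFR antibody binding compounds printed on slides; score combines fluorescence near 667 nm and signal to noise of each spot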

Chain of Neurogenic locus notch homolog protein 3 (Homo sapiens) (Q9UM47 whole entry, looked up): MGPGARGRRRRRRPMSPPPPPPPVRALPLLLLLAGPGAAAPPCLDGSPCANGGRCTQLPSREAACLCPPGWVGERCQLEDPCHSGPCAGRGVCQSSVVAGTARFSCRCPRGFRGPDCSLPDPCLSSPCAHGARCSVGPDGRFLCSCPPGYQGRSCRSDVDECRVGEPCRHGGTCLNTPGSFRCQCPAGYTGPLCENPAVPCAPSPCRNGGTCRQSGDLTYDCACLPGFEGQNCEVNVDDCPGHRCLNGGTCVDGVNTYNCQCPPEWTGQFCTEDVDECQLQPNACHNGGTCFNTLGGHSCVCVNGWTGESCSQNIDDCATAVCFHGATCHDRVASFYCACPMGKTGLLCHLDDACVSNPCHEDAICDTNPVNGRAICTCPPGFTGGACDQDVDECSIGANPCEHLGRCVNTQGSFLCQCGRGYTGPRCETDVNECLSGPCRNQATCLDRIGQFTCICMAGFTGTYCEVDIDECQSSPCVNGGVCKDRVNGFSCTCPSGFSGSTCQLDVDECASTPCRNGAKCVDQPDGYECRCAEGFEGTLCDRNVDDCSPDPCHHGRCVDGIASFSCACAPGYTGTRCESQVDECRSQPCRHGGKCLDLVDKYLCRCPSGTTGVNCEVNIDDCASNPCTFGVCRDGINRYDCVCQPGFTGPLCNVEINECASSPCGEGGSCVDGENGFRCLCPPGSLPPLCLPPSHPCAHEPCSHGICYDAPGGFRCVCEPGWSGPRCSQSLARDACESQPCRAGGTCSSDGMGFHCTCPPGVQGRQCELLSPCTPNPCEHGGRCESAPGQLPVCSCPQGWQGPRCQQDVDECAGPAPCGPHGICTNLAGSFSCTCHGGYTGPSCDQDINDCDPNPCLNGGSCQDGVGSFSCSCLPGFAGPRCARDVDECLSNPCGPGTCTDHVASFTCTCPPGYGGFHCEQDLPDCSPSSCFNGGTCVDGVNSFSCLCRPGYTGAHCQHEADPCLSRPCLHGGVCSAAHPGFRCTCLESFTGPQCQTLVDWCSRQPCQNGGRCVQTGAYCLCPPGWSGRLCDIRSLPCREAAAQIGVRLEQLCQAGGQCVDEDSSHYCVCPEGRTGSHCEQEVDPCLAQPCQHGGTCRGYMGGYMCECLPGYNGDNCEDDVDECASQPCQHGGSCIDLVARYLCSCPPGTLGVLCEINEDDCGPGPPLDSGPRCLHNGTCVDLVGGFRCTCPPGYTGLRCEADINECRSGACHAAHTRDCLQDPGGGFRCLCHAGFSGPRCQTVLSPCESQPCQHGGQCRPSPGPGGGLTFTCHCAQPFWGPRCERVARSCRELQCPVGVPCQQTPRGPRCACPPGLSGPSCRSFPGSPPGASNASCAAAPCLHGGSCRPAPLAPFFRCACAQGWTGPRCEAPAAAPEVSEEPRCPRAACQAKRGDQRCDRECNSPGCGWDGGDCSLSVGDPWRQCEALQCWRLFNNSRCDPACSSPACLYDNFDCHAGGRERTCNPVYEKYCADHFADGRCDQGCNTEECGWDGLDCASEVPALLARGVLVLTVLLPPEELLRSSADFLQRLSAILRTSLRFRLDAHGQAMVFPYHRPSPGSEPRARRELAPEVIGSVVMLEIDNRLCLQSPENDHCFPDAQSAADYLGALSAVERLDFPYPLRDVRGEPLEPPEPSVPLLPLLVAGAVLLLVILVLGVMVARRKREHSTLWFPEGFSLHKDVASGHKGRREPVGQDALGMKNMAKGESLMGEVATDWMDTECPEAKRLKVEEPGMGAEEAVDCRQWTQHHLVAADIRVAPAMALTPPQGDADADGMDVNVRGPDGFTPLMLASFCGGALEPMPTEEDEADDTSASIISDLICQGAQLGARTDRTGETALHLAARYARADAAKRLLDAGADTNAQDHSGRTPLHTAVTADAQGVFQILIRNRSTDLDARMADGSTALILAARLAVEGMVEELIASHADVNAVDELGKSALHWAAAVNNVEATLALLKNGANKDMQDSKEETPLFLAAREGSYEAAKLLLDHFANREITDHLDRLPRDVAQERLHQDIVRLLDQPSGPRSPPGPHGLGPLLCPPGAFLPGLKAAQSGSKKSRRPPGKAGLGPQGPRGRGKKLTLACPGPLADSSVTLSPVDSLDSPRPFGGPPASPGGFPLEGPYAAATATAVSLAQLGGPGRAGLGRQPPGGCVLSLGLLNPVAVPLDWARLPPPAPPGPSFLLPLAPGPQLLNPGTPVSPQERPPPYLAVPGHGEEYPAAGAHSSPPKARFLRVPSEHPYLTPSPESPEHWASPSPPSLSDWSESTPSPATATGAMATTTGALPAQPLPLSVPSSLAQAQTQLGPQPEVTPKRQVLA
Chain of Torsin-1A-interacting protein 2 (Homo sapiens) (Q8NFQ8 whole entry, looked up): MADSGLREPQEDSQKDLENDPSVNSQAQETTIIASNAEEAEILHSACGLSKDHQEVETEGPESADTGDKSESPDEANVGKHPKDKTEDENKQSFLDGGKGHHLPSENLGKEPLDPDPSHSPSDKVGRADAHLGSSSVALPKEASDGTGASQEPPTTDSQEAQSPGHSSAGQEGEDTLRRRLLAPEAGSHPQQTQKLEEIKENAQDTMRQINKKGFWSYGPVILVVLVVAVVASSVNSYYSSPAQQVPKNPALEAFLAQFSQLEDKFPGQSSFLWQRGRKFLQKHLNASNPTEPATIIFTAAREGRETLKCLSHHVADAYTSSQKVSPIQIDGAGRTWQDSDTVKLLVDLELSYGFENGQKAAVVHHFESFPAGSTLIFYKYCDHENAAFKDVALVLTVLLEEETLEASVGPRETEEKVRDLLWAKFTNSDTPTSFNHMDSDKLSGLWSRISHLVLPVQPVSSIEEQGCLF

Row | Compound | composite z-score [1] | z-score [2] | z-score [3] | z-score [4] | composite z-score [5] | z-score [6] | composite z-score [7] | composite z-score [8] | composite z-score [9] | composite z-score [10]
1 | O=C1C[C@@](C(=O)NCC(F)(F)F)(c2ccc([N+](=O)[O-])cc2)[C@@H](c2ccc(CO)cc2I)N1C1CCCCC1 | 1.55 | -0.732 (inactive) | 0.294 (inactive) | 1.16 (inactive) | 2.52 | -0.426 (inactive) | 0.0524 | 0.572 | 1.09 | 0.0721
2 | CC(=O)n1cc(C(O)C2C=CC3C(=O)N(c4ccccc4)C(=O)C3N2Nc2ccc([N+](=O)[O-])cc2)c2ccccc21 (stereo not given) | 1.45 | -0.701 (inactive) | 0.451 (inactive) | 2.05 (inactive) | 3.28 | -0.567 (inactive) | 0.534 | -0.386 | 1.06 | -0.0355
3 | O=C(NC1CC1)[C@@H]1c2ccccc2C(=O)N(Cc2ccccc2Cl)[C@H]1c1ccc(CO)cc1 | 1.54 | -2.17 (inactive) | -2.52 (inactive) | -1.66 (inactive) | 2.77 | 4.01 (inactive) | 0.161 | 1.02 | 1.11 | 0.0103
4 | CC(C)C(=C=CC[C@@H](O)c1ccc(OCCO)cc1)C[C@@H](O)c1ccccn1 | 1.19 | -1 (inactive) | -0.141 (inactive) | -0.347 (inactive) | -0.27 | -0.162 (inactive) | -0.235 | 1.08 | 0.813 | -0.133
5 | C=CCOC(=O)[C@H]1[C@@H]2C(=O)O[C@@H](c3ccccc3)[C@@H](c3ccccc3)N2[C@@H](c2ccc(OCCOC(=O)[C@H]3C[C@H]4C(=O)N[C@@H](CCCC[N+](C)(C)C)C(=O)N4[C@H]3c3ccc(O)cc3)cc2)[C@]12C(=O)Nc1ccc(I)cc12 | 1.36 | 0.318 (inactive) | -0.503 (inactive) | 0.467 (inactive) | 1.14 | -0.173 (inactive) | 0.331 | 0.733 | 0.209 | 0.0304
6 | COCCOC(=O)N1C(=O)[C@@]2(c3ccccc31)[C@H](c1ccc(O)cc1)N1[C@H](c3ccccc3)[C@H](c3ccccc3)OC(=O)[C@H]1[C@@H]2C(=O)Nc1nc2ccccc2s1 | 1.31 | 1.35 (inactive) | 0.396 (inactive) | 1.75 (inactive) | 1.94 | 1.31 (inactive) | 0.201 | 0.734 | 1.09 | 0.0432
7 | C=CCC(OC(C)=O)[C@@H]1[C@@H](N(Cc2cc3ccccc3o2)C(=O)c2cccc3ccccc23)c2cc(OCCCO)ccc2N1C(=O)c1ccc(-c2ccccc2)cc1 (stereo not given in full) | -0.101 | 0.109 (inactive) | -0.847 (inactive) | 0.0344 (inactive) | 0.581 | 1.78 (inactive) | -0.0674 | 0.293 | -0.527 | 0.0969
8 | C=C[C@@H](COC(=O)OC(C)(C)C)N(Cc1ccc(OC)cc1)S(=O)(=O)c1ccc(Br)cc1 | 0.345 | -0.374 (inactive) | -0.521 (inactive) | -0.555 (inactive) | 0.269 | -0.701 (inactive) | 0.047 | 1.07 | 1.12 | -0.0088
9 | [N-]=[N+]=NCc1ccccc1C[C@]1(C(=O)N2CCCCC2)N=C(c2ccc(OCCCO)cc2)O[C@H]1c1ccccc1N=[N+]=[N-] | 1.57 | -0.912 (inactive) | -0.371 (inactive) | 6.08 (inactive) | 3.09 | -0.442 (inactive) | 0.202 | -0.112 | 1.07 | 0.262
10 | COC(=O)C(CC#Cc1ccc2c(c1)[C@]1(C(=O)N2)[C@H](c2ccc(OCCO)cc2)N2[C@H](c3ccccc3)[C@H](c3ccccc3)OC(=O)[C@H]2[C@@H]1C(=O)Nc1nc2ccccc2s1)C(=O)OC | 1.58 | 2.63 (inactive) | 2.22 (inactive) | 3.14 (inactive) | 2.45 | 2.13 (inactive) | -0.175 | 1.41 | 1.09 | 0.0562
11 | COCCOC(=O)N1C(=O)[C@@]2(c3cc(C#CCCO)ccc31)[C@H](C(=O)N1CCCCCCC1)[C@H]1C(=O)O[C@H](c3ccccc3)[C@H](c3ccccc3)N1[C@@H]2c1ccc(OCCO)cc1 | 1.51 | 1.33 (inactive) | 1.3 (inactive) | 2.08 (inactive) | 3.52 | 0.584 (inactive) | 1.53 | 1.55 | 0.93 | 1.04
12 | O=C1c2ccccc2[C@](Cc2ccccc2I)(C(=O)NCCN2CCOCC2)[C@H](c2ccc(CO)cc2)N1Cc1ccccc1Cl | 1.55 | -0.747 (inactive) | -0.0063 (inactive) | -1.04 (inactive) | 2.45 | -0.116 (inactive) | 0.225 | 0.72 | 1.12 | 0.0523
13 | CCOC(=O)C[C@H]1[C@H](OC(=O)c2ccc(C(=O)c3ccccc3)cc2)[C@@H](NC(=O)c2ccccc2)c2cc(OCCCO)ccc2N1C(=O)Cc1ccc(OC)cc1 | 0.355 | 0.0572 (inactive) | -0.682 (inactive) | -0.0292 (inactive) | 0.84 | 0.0663 (inactive) | 0.0283 | 0.49 | 0.0805 | -0.142
14 | CCCC[C@H]1OB(O)C[C@H]2C1=C(COC)Cn1c(=O)n(-c3ccccc3)c(=O)n12 | 0.601 | 0.461 (inactive) | 0.19 (inactive) | -0.386 (inactive) | 0.814 | 0.498 (inactive) | -0.208 | 0.0562 | 0.121 | -0.137
15 | CCOC(=O)C[C@H]1[C@H](OC(=O)c2ccc(C(=O)c3ccccc3)cc2)[C@@H](NC(=O)c2ccc3ccccc3n2)c2cc(OCCCO)ccc2N1C(=O)c1ccccc1 | 1.23 | -0.658 (inactive) | 0.103 (inactive) | -0.291 (inactive) | 1.94 | -1.16 (inactive) | -0.025 | 0.552 | 0.99 | 0.0864
16 | CC1CC/C=C\[C@H]2OC34C=CCN(C(C)(C)C)C(=O)[C@H]3N(C(C)CO)C(=O)[C@@H]4C2C(=O)O1 (stereo not given in full) | -0.282 | 0.214 (inactive) | -0.538 (inactive) | -0.0168 (inactive) | -0.656 | -0.434 (inactive) | -0.207 | 0.0449 | -0.454 | -0.27
17 | C=CCNC(=O)[C@@H]1[C@H]2C(=O)O[C@H](c3ccccc3)[C@H](c3ccccc3)N2[C@H](c2ccc(O)cc2)[C@@]12C(=O)Nc1ccc(C#CCNC(N)=O)cc12 | 0.575 | -0.358 (inactive) | 0.112 (inactive) | 1.69 (inactive) | 2.13 | -1.11 (inactive) | -0.117 | 0.385 | 0.0332 | -0.172
18 | [N-]=[N+]=NCc1ccccc1[C@@H]1OC(c2ccc(OCCCO)cc2)=N[C@]1(Cc1ccccc1)C(N)=O | 1.48 | -0.368 (inactive) | -2.27 (inactive) | -0.784 (inactive) | 3.36 | 0.455 (inactive) | 0.227 | 0.683 | 1.06 | 0.154
19 | CCOC(=O)C[C@H]1[C@H](OC(=O)c2ccc(C(=O)c3ccccc3)cc2)[C@@H](NC(=O)CC(C)C)c2cc(OCCCO)ccc2N1C(=O)c1ccc2ccccc2n1 | 1.48 | 1.09 (inactive) | 0.606 (inactive) | 0.607 (inactive) | 1.99 | 0.995 (inactive) | 0.106 | 0.693 | 1.13 | -0.0565
20 | NC(=O)NCC#Cc1ccc2c(c1)[C@]1(C(=O)N2)[C@H](C(=O)Nc2nc3ccccc3s2)[C@H]2C(=O)O[C@H](c3ccccc3)[C@H](c3ccccc3)N2[C@@H]1c1ccccc1OCCO | 1.54 | 1.17 (inactive) | 1.33 (inactive) | 3.48 (inactive) | 3.85 | 1.5 (inactive) | -0.351 | 1.61 | 1.06 | 0.506
21 | CCc1cccc(NC(=O)O[C@H]2[C@H](OC(=O)Nc3ccccc3-c3ccccc3)[C@@H](OC(=O)Nc3ccccc3-c3ccccc3)[C@@H](OC)O[C@@H]2CO)c1 | 1.53 | 0.182 (inactive) | 1.42 (inactive) | -2.51 (inactive) | 3.43 | -1.31 (inactive) | 0.126 | 0.666 | 1.07 | 0.0506
22 | COC(=O)[C@@]1(Cc2ccccc2)[C@H]2c3cc(C(=O)N(C)C)n(Cc4ccsc4Br)c3C[C@H]2CN1C(=O)c1ccccc1 | -0.481 | 1.04 (inactive) | 1.17 (inactive) | 2.66 (inactive) | 3.32 | 0.166 (inactive) | 0.313 | 0.0244 | 1.05 | 0.196
23 | C[N+](C)(C)CCCCNC(=O)[C@H]1C[C@H]2C(=O)N3CCC[C@H]3C(=O)N2[C@H]1c1cccc(OCCO)c1 | 0.0394 | 0.573 (inactive) | -0.0177 (inactive) | -1.09 (inactive) | 0.889 | 0.51 (inactive) | 0.0459 | 1.52 | 0.0378 | -0.185
24 | C=C[C@H](C)[C@@H](OC(=O)Nc1ccc(OC)cc1)c1ccc(O)c2ccccc12 | 0.0444 | -24.6 (active) | -20.8 (active) | -3.58 (inactive) | 1.63 | 0.431 (inactive) | -0.266 | 0.823 | 0.0291 | -0.275
25 | O=C1C2C=CC(C(O)c3cc(C(F)(F)F)cc(C(F)(F)F)c3)N(n3cnnc3)C2C(=O)N1Cc1ccccc1 (stereo not given) | 0.369 | -0.572 (inactive) | 0.685 (inactive) | -0.384 (inactive) | 2.5 | 0.0068 (inactive) | -0.191 | -0.267 | 0.679 | -0.139
26 | NC(=O)NCC#Cc1ccc2c(c1)[C@]1(C(=O)N2)[C@H](C(N)=O)[C@H]2C(=O)O[C@H](c3ccccc3)[C@H](c3ccccc3)N2[C@@H]1c1ccc(O)cc1 | 0.317 | -0.989 (inactive) | -0.434 (inactive) | -0.07 (inactive) | 3.6 | 0.792 (inactive) | 0.411 | 0.544 | -0.382 | -0.413
27 | COC(=O)[C@@]1(Cc2ccc(OC)cc2)[C@H]2c3cc(C(=O)N(C)C)n(Cc4ccccn4)c3C[C@H]2CN1C(=O)c1ccccc1 | -1.12 | 0.0106 (inactive) | 0.785 (inactive) | 0.144 (inactive) | 3.08 | -0.621 (inactive) | 0.282 | -1.12 | 0.0171 | -0.0355
28 | CCOC(=O)[C@H]1C/C=C/C[C@H](C(=O)OCC)C(=O)O[C@H]2[C@@H](OC)O[C@H](CO)[C@@H](OC(=O)c3c(OC)cccc3OC)[C@@H]2OC1=O | 1.33 | 0.172 (inactive) | -1.13 (inactive) | 3.72 (inactive) | 2.86 | -0.901 (inactive) | 0.573 | 1.15 | 0.982 | -0.0921
